Laboratory results from the supplement of paper PMC3334620.
Over roughly 33,000 sequences, “E-score (-0.5 to 0.5)” has its median near -0.036; the highest 2% begin near 0.37. The full list was thinned out, with the highest values kept by preference.

Target: T1, Yer064c (UniProt P40041)
T1 sequence: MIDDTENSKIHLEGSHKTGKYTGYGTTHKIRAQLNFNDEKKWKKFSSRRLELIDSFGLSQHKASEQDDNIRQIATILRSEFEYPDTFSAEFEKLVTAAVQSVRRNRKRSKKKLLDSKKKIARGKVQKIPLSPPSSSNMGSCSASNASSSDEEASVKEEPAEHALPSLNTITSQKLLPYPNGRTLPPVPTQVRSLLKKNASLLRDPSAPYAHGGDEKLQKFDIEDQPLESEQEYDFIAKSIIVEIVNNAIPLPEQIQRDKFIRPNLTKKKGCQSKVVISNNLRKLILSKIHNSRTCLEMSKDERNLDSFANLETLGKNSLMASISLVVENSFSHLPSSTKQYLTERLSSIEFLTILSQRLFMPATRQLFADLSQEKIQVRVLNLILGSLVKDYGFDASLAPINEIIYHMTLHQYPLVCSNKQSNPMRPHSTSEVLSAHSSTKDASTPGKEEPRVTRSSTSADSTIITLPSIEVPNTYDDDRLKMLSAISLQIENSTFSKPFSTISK
Experiment: PBM E-score (8-mer binding enrichment) (E-score (-0.5 to 0.5)); higher = stronger / more preferred TF binding
Conditions: protein concentration: 200 nM; construct: GST-full length
Method: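 Universal 'all 10-mer' protein binding microarrays (Agilent AMADID 015681) probed with GST-tagged S. cerevisiae TFs (full-length or DBD) made by in vitro transcription/translation (PURExpress), about 100-200 nM. Bound TF was detected with fluorescent anti-GST. Each ungapped 8-mer (which stands for itself and its reverse complement) is scored by the PBM enrichment score (E-score), a modified Wilcoxon-Mann-Whitney statistic from -0.5 to +0.5, computed with the Universal PBM Analysis Suite. Scale: above 0.35 generally sequence-specific binding.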

Row | Sequence | PBM E-score
1 | AGAACACA | 0.0627
2 | TACGGCGA | -0.108
3 | ATTCTCTG | 0.0149
4 | TGAAGTCA | 0.445
5 | AATCATCC | 0.468
6 | GAGTCAAC | 0.474
7 | ACTGGGAC | 0.0246
8 | AGAGAGTG | -0.104
9 | ACGCGACA | -0.128
10 | ACGTCAAC | 0.0642
11 | AATCTTAA | 0.244
12 | GATTCACA | 0.375
13 | AACTCACG | 0.211
14 | AGAGTCAA | 0.436
15 | CACGACTA | 0.403
16 | GGAGATCC | -0.237
17 | CCGTCACA | -0.22
18 | CCGTCACC | -0.189
19 | TAATTCAA | 0.14
20 | ACAGTCGT | 0.198
21 | GGATCGTA | -0.118
22 | GACGACGA | 0.00788
23 | GCAATACC | -0.127
24 | AAGTCCCT | -0.127
25 | CCATAAAG | -0.178

Row | Sequence | PBM E-score
26 | TAGATGAA | 0.00973
27 | CCATCATC | -0.01
28 | TATACTCA | 0.317
29 | AGCGCTGA | 0.0781
30 | CATTAGTC | 0.421
31 | GAATCACA | 0.439
32 | ACTTACAT | -0.0151
33 | AGGTGACT | 0.484
34 | GAAGTTAC | 0.0811
35 | CAGCTTTA | -0.123
36 | CCAGTCAG | 0.248
37 | CAAGATTA | 0.199
38 | CGGCAAAA | -0.235
39 | AAGTACTC | 0.282
40 | AGTTAGCG | -0.0192
41 | ACAAGTCG | 0.0706
42 | TGATTCAA | 0.466
43 | CCGAGGAC | -0.0294
44 | TGATTTAA | 0.407
45 | CAGTCGTA | 0.265
46 | ACTCACTA | 0.346
47 | TAGTCTCA | 0.36
48 | AACCAGTA | -0.0555
49 | ACTGACCA | -0.0902
50 | CATAATCG | 0.109

Row | Sequence | PBM E-score
51 | ACGCCACT | -0.186
52 | AGACCCGG | -0.0102
53 | CGTTCCAC | -0.25
54 | AGTGACGC | -0.182
55 | GATTCACC | 0.372
56 | CGAGAACA | 0.0131
57 | AGGTACCG | -0.156
58 | ATGAGATA | 0.0605
59 | GTTAATAA | 0.117
60 | ACGACTCT | 0.404
61 | GTGAGAAA | -0.0285
62 | ATGGGGAC | -0.14
63 | TACTACTA | 0.0844
64 | AGCTGACG | -0.134
65 | CCTAAAGA | 0.0245
66 | GGTCAGAC | 0.0361
67 | GGACTCTA | 0.193
68 | CACAGATA | -0.0649
69 | TACAGTAA | 0.128
70 | ACGCGACT | 0.376
71 | AACGTCCG | -0.343
72 | ACGTCACT | -0.0404
73 | TCTCACCA | -0.117
74 | AACTATTA | -0.00806
75 | AACTCATT | 0.2

Row | Sequence | PBM E-score
76 | CGAATCCG | 0.0437
77 | ACTTAACG | 0.0504
78 | CTAGCACA | -0.147
79 | GATTAATC | 0.391
80 | AAATGAGG | -0.229
81 | GGGAGTCA | 0.477
82 | ACACTTTC | -0.0867
83 | AACCTATA | 0.0106
84 | GATGATGA | 0.256
85 | CTCAATCA | 0.402
86 | CATTCAAC | 0.0337
87 | AGAGTCAC | 0.485
88 | CGCGTCTA | -0.228
89 | CTGACTCC | 0.46
90 | GTATTGTA | -0.0603
91 | ATGATTGC | 0.375
92 | ATTTCTTC | -0.058
93 | CTCAGTCC | 0.255
94 | AGTCAGAC | 0.436
95 | CTGAGTTC | 0.104
96 | ACACGACA | 0.106
97 | GACTACGA | 0.413
98 | ACAGCCTA | -0.0814
99 | CAGTGATC | 0.0804
100 | CAAGACTA | 0.329

Row | Sequence | PBM E-score
101 | TAGGGCGA | 0.0759
102 | AAACCGGC | -0.0714
103 | ACACATTG | 0.0326
104 | AGTTCATG | 0.215
105 | CCACCCCA | -0.0763
106 | TACTCAAA | 0.201
107 | CCTGACGA | 0.115
108 | AATTGACC | -0.0998
109 | ATCGATAG | 0.0388
110 | ACATAGTC | 0.386
111 | CTGCTAAA | -0.141
112 | CAGGACCC | -0.208
113 | AATTCAAT | 0.0175
114 | AGAAGTCA | 0.43
115 | CTATCGGC | -0.0556
116 | AAAGTCAT | 0.455
117 | GCCAACCC | -0.343
118 | GGGCCGAA | -0.287
119 | AGGACTGA | 0.244
120 | CATGAATA | 0.178
121 | CGGCGATA | 0.143
122 | GGACTAAC | 0.367
123 | CGATTCTA | 0.0229
124 | CAGACTGC | 0.0507
125 | GCGATAAC | -0.135

Row | Sequence | PBM E-score
126 | CTGACCCC | -0.221
127 | AACGGTGC | -0.101
128 | CCATCCGA | 0.161
129 | AAACATTG | -0.0364
130 | GGCAGTGA | 0.0347
131 | ACAACATC | -0.143
132 | AAGACTTC | 0.241
133 | AGACTAAA | 0.398
134 | AATGACTA | 0.487
135 | AAGTAGTC | 0.415
136 | ATCATGAG | 0.34
137 | TAGTTGAA | 0.127
138 | AACCGCTA | -0.169
139 | CCTTCGTA | -0.15
140 | CCTTGGAA | -0.185
141 | ACGGTATG | -0.0999
142 | GGGAAACC | -0.0566
143 | ATTCATTC | 0.122
144 | CAATCATC | 0.422
145 | ATATACTC | 0.103
146 | GTGTCGAA | -0.00343
147 | ATGGAGTG | -0.143
148 | ATGATTCG | 0.437
149 | ACCACTCT | -0.0617
150 | AGCATGAT | 0.26

Row | Sequence | PBM E-score
151 | AATCCGGG | -0.239
152 | GTTCCAAA | -0.00663
153 | TAGCTAAA | 0.0446
154 | CCGAGTCA | 0.467
155 | ACTCACTG | 0.374
156 | CAAGTCAA | 0.196
157 | AGCTAGAT | -0.12
158 | CAAATTTG | 0.13
159 | CCGAGCAA | -0.287
160 | GTCACCAC | 0.29
161 | CGGACTAA | 0.342
162 | CTCTCGAC | -0.0566
163 | ATGACTGG | 0.409
164 | CCGAGTCC | 0.195
165 | AAGATGCC | -0.214
166 | CGACTACG | 0.337
167 | AAGAGTCA | 0.489
168 | AGGATTAA | 0.253
169 | CGGTCACC | -0.0952
170 | AACACCAT | -0.0344
171 | ACTAATCG | 0.226
172 | AACTACCC | -0.158
173 | AACTCATA | 0.275
174 | CATAATCA | 0.413
175 | AGAACGTG | -0.217

Row | Sequence | PBM E-score
176 | ATCCGGGA | -0.104
177 | GTAGTCGA | 0.263
178 | CTTGCCAC | 0.0476
179 | TATCATCA | 0.0107
180 | GGACCATA | -0.109
181 | GATAATCC | -0.0741
182 | ATTTAATA | 0.117
183 | AATGTGAC | 0.203
184 | GACTCTCA | 0.418
185 | GGTTGGGA | 0.00893
186 | ATTGACTG | 0.275
187 | GCTGACGA | 0.129
188 | AACTAACC | 0.0831
189 | CCGACTAC | 0.325
190 | GAGGCCAC | -0.319
191 | CGTTAGAC | -0.00028
192 | GCGGCGAA | -0.17
193 | CCTCACAA | 0.038
194 | CAGTAGTC | 0.403
195 | ACGATTAA | 0.26
196 | AGTCAAAC | 0.35
197 | ATTCACGC | 0.132
198 | ATTAGTCG | 0.41
199 | AACTCTCG | -0.105
200 | AACTTCCG | 0.0922

Row | Sequence | PBM E-score
201 | AAGTCAAT | 0.305
202 | AAATGAAG | 0.0192
203 | GGTCATAC | 0.123
204 | CGAGTCCC | 0.24
205 | CGGACTCA | 0.411
206 | CGTCACCA | -0.0242
207 | CTGTCATA | 0.0424
208 | ACTCGAAC | 0.136
209 | CGTCACGA | -0.0925
210 | CTGCATTC | -0.0186
211 | ACGATTAC | 0.185
212 | TACTAAAA | -0.00832
213 | CCGCACCA | 0.017
214 | CATGGCCG | -0.31
215 | CACTATAC | -0.184
216 | ACCCATAT | 0.216
217 | ACCCCTAA | -0.0884
218 | ATGACTTC | 0.469
219 | CACTCAGA | 0.0961
220 | AGCCATAG | 0.199
221 | AAGACACG | -0.0488
